An excerpt weighted towards active compounds, which were near 4.2% of everything screened.
VDR inh: Inhibitors of the vitamin D receptor (VDR): qHTS | Vitamin D3 receptor (Homo sapiens), P11473 | VDR-SRC2-3 peptide fluorescence polarization, 2 h | Potency, µM, for the others: max response, negative = inhibition, usual class: inhibitors | 400,000 compounds, 0.93% hits | AID 504847, 2011
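Two reagent solutions held at 4 deg C in the dark were dispensed, compounds pinned at 23 nl, and the mixture incubated 2 h at room temperature. Read-out: fluorescence polarization of VDR–SRC2-3 peptide binding.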
PLK1 PBD block: qHTS for Inhibitors of PLK1-PDB (polo-like kinase 1 - polo-box domain): Primary Screen. 360,000 compounds, 2.8% hits. Plk1 PBD binding of FITC phosphopeptide, fluorescence polarization. Potency, µM, for inactives: max response, negative = inhibition, usual class: inhibitors; further: series mostly up to about 57 µM; nearly all actives have a fitted effect of over 65% in size
Sfp PPTase inh: qHTS Assay for Inhibitors of Bacillus subtilis Sfp phosphopantetheinyl transferase (PPTase) | 4'-phosphopantetheinyl transferase ffp (Bacillus subtilis), Q9F4F7 | Biochemical Sfp PPTase activity, qHTS | Potency, µM, for inactives: largest response in the series, negative = inhibition, actives largely listed as inhibitors | 310,000 compounds, 3.5% hits | AID 1490, 2009;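 further: the enzyme is Sfp with the accession as filed and its product quenches rhodamine fluorescence; 0% = enzyme reaction without inhibitor and -100% = no enzyme wells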
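Fluorescence-quenching assay with 15 nM Sfp, 5 uM rhodamine-CoA and 12.5 uM BHQ-2-labelled ybbR peptide in pH 7.6 Hepes/MgCl2 buffer. Enzyme was pre-incubated with compound for 15 min at room temperature. Rate was taken from the 30-min fluorescence change (525/598 nm).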
12-LOX inh: Primary qHTS assay for inhibitors of human arachidonate 12S-lipoxygenase (ALOX12): Round 2; Polyunsaturated fatty acid lipoxygenase ALOX12 (Homo sapiens), P18054; purified 12hLO, xylenol orange hydroperoxide absorbance; Potency, µM (series often up to 108 µM), inactives show at the top dose activity change, negative = inhibition, usual class: inhibitors; 580,000 compounds, 1.1% hits; AID 1671190, 2021
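Purified human 12hLO at 150 nM in 25 mM Hepes, 0.01% Triton X-100, pH 7.0, preincubated 15 min at room temperature with compound. Reaction started with 40 uM arachidonic acid, 30 min at room temperature. Hydroperoxide measured by Fe-xylenol orange, 573/405 nm absorbance ratio.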
An asterisk follows results filed as active; ? = inconclusive; . = no result shown. The call rests on the fitted dose curve; in most records, active means well fitted curve in the direction sought with a large enough effect; inconclusive means small, poorly fitted or top-dose-only effect, or another doubt; inactive means no such curve, though single readings can be large; an effect the other way counts as inactive or inconclusive. Unless noted, on the % scale 0 is the no-effect control and ±100 the full control effect; potency means the concentration at half of the fitted maximal effect.

SMILES	VDR inh	PLK1 PBD block	Sfp PPTase inh	12-LOX inh
O=C(CCCN1C(=O)/C(=C\c2ccccc2)SC1=S)Nc1cccc(C(=O)O)c1	?	-28%	-2%	-24%
Cc1ccc(C(C)C)c(OCc2ccc(C(=O)N/N=C/c3ccc(O)c(O)c3)cc2)c1	-6%	-1%	?	?
O=C(Nc1ccc(Cl)cc1)Nc1cnccn1	4%	30µM*	1%	-1%
Brc1ccccc1-c1nc(-c2ccccn2)no1	.	.	.	14µM*
COc1ccccc1NC(=O)c1c(NC(=O)c2ccccc2F)sc2c1CCC2	1%	.	.	-7%
COc1cccc(NC(=O)CSc2nnc(COc3ccc4c(c3)CCCC4)o2)c1	2%	-3%	14%	14µM*
COc1ccc(N2CC(C(=O)N[C@@H](C)C(=O)NCc3ccccc3OC)CC2=O)cc1 (some centres not stated)	2%	46%	29%	-1%
O=c1c(Cl)c(NCCCO)cnn1-c1nc2ccccc2[nH]1	-16%	13µM*	12%	0%
CC(=O)Nc1ccc(NS(=O)(=O)c2cccc3ccccc23)cc1	8%	-3%	?	0%
COc1ccc(-c2sc(Nc3ccccc3)n[n+]2C)c(C)c1C	-12%	-19%	1%	-15%
O=C(O)c1cccc(-n2c(-c3cnccn3)n[nH]c2=S)c1	-8%	-15%	28µM*	-16%
CCOC(=O)c1c(-c2cccc([N+](=O)[O-])c2)csc1N	-25%	30µM*	-14%	?
O=C1C=CC(=O)C2=C1C1c3ccccc3C2c2ccccc21	.	.	3.2µM*	?
Cc1ccc(C(=O)N2CCc3ccccc32)cc1[N+](=O)[O-]	-10%	30µM*	6%	0%
C[C@H](NC(=O)c1ncn2c1C(=O)NC[C@@H]2C)c1ccccc1	.	2%	.	27%
COc1ccc(-c2nnc(SCc3nc(C)no3)n2CCc2ccccc2)cc1	.	.	.	-29%
CC(C)C(NC(=O)COc1ccc2ccccc2c1)C(=O)N/N=C/C=C/c1ccccc1 (configuration not stated)	0%	-4%	7%	8.9µM*
CCc1ccc(Nc2ccc3cc(S(=O)(=O)N4CCCC4)ccc3n2)cc1	.	.	.	14µM*
COCCCn1c(SCC(=O)NC(C)C)nnc1-c1ccccc1	-18%	7.5µM*	18%	?
COC(=O)Cn1c(C)nc2ccccc21	3%	-2%	-2%	-2%
Cc1ccc(N(Cc2cc3ccc(C)cc3[nH]c2=O)C(=O)c2ccco2)c(C)c1	?	?	50µM*	?
CC(=O)N1c2ccc(S(=O)(=O)N3CCC(C(=O)NCc4ccc(Cl)cc4)CC3)cc2CC1C (configuration not stated)	25µM*	7.5µM*	1%	-24%
CCC(C)(C)n1nnnc1C(c1cc2cc(OC)ccc2[nH]c1=O)N1CCc2ccccc21 (configuration not stated)	-11%	-4%	-38%	-7%
Cc1nc(NS(=O)(=O)c2ccccc2)sc1NC(=O)Nc1ccc(Cl)cc1	-10%	?	79µM*	40µM*
CCCCCCC=C1CCC(CN2CCCC2)C1=O (configuration not stated)	.	3.4µM*	.	?
SMILES	VDR inh	PLK1 PBD block	Sfp PPTase inh	12-LOX inh
O=c1cc(CO)oc(CN2CCN(c3ccccc3)CC2)c1O	-13%	-10%	-5%	?
COc1ccc2[nH]c(=O)c(C(c3nnnn3C3CCCCC3)N3CCN(C)CC3)cc2c1 (configuration not stated)	-2%	-2%	-8%	-10%
CCn1c(=S)sc2c(=O)n(-c3ccccc3)c(=S)[nH]c21	-9%	-15%	-26%	-10%
O=C(C=Cc1ccccc1Cl)c1ccccc1	35µM*	-16%	.	6%
CC(O)CNCCCOc1ccc(Cl)cc1C(C)(C)C (configuration not stated)	6%	-6%	?	?
Cc1nc2c(-c3ccccc3)c(C)nn2c(C)c1CCC(=O)NCc1ccc(F)cc1	-13%	.	.	-25%
O=C(NCc1ccc2c(c1)OCO2)C1CC(c2ccc(Cl)c(Cl)c2)=NO1 (configuration not stated)	6%	-11%	-7%	0%
COC(=O)CC1Oc2ccc(C)cc2-n2cc(-c3ccc(F)cc3)nc21 (configuration not stated)	-5%	.	.	?
Cc1c(C)n(Cc2ccccc2)c2ncnc(NN)c12	97%	0%	56µM*	38%
CC(C)C(=O)NC(=S)/C=C1/N(C)c2ccccc2C1(C)C	-4%	-27%	?	35µM*

High-throughput results as filed in PubChem.
